Source: the supplement of paper PMC6992640
± gives the standard deviation of the averaged measurements.

Legend:
Assay in all cases: cell viability (% of vehicle); higher = less cytotoxic
Details in all cases: 10 µM; 72 h
[1] = tested on: HCI01 (cells of a triple-negative basal-like breast cancer xenograft)
[2] = tested on: HCI03 (cells of an ER-positive luminal breast cancer xenograft)
[3] = tested on: HCI09 (cells of a triple-negative luminal androgen receptor type breast cancer xenograft)
[4] = tested on: HCI11 (cells of an ER-positive luminal breast cancer xenograft)
[5] = tested on: HCI13 (cells of an ER-positive luminal breast cancer xenograft)
[6] = tested on: HCI16 (cells of a triple-negative basal-like breast cancer xenograft)
[7] = tested on: UCD52 (cells of a triple-negative basal-like breast cancer xenograft)
[8] = tested on: WHIM2 (cells of a triple-negative basal-like breast cancer xenograft)
[9] = tested on: WHIM30 (cells of a triple-negative basal-like breast cancer xenograft)
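Further: PDX cells carrying CMV promoter-driven luciferase, viability read as total photon flux per second by IVIS imaging following D-luciferin, vehicle control 0.1% DMSO.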

Row | Compound | cell viability [1] | cell viability [2] | cell viability [3] | cell viability [4] | cell viability [5] | cell viability [6] | cell viability [7] | cell viability [8] | cell viability [9]
1 | O=N[O-].[Na+] [Sodium Nitrite] | 104 ± 6.4 | 95.5 | 90.5 ± 4.7 | 91.5 | 55.8 ± 2.9 | 108 | 84 ± 5.8 | 114 ± 17 | 116 ± 21
2 | CC(=O)Nc1cccc(-n2c(=O)n(C3CC3)c(=O)c3c(Nc4ccc(I)cc4F)n(C)c(=O)c(C)c32)c1 | 103 ± 34 | 94 | 82.1 ± 34 | 98.3 | 110 ± 16 | 120 | 48 ± 14 | 74.2 ± 8.9 | 133 ± 24
3 | Nc1ccc(S(N)(=O)=O)cc1 [Sulfanilamide] | 106 ± 25 | 127 | 97.7 ± 18 | 83.1 | 164 ± 9.1 | 120 | 94.6 ± 8.7 | 105 ± 7.5 | 140 ± 13
4 | Cc1c(-c2ccccc2)oc2c(C(=O)OCCN3CCCCC3)cccc2c1=O.Cl [Flavoxate hydrochloride] | 87 ± 21 | 123 | 115.8 ± 0.74 | 90.9 | 128 ± 27 | 119 | 99.5 ± 2 | 88.5 ± 24 | 107 ± 9.2
5 | CC(=O)OCC(=O)C1(O)CCC2C3CCC4=CC(=O)CCC4(C)C3C(=O)CC21C (stereo unspecified) [Cortisone acetate] | 119 ± 17 | 130 | 119 ± 47 | 105 | 96.1 ± 13 | 140 | 106 ± 31 | 112 ± 19 | 119 ± 6.2
6 | Cl.NC(N)=NC(N)=NCCc1ccccc1 [Phenformin HCl] | 117 ± 7.8 | 114 | 53.2 ± 5.3 | 110 | 58.8 ± 5.4 | 94.6 | 78.7 ± 3.6 | 95.4 ± 15 | 90.3 ± 11
7 | CCCN(CCC)C(=O)C1=Cc2ccc(-c3ccc(C(=O)N4CCCC4)cc3)cc2NC(=N)C1 [Motolimod (VTX-2337)] | 100 ± 41 | 97.5 | 32.1 ± 0.89 | 63.6 | 76.6 ± 7 | 105 | 66 ± 3.8 | 71 ± 15 | 100 ± 12
8 | O=C(O)C=Cc1ccccc1 [Cinnamic acid] | 98.7 ± 32 | 108 | 96 ± 4.4 | 94.3 | 107 ± 15 | 121 | 98.4 ± 12 | 105 ± 15 | 117.9 ± 0.11
9 | O=C(O)C=Cc1ccc(Cn2ccnc2)cc1 [Ozagrel] | 95.1 ± 6.6 | 145 | 90.9 ± 16 | 106 | 116 ± 6.6 | 98.4 | 88 ± 3.2 | 97.8 ± 2.4 | 87.2 ± 20
10 | CCCCCCCCCCCCCCCCCCCCCCO [Docosanol (Abreua)] | 82.8 ± 2.5 | 93.4 | 82.5 ± 8 | 95.6 | 97.3 ± 27 | 84.5 | 76.5 ± 11 | 81.8 ± 19 | 102 ± 3
11 | COc1ccnc(C[S+]([O-])c2nc3cc(OC(F)F)ccc3[nH]2)c1OC (stereo unspecified) [Pantoprazole] | 123 ± 15 | 133 | 102 ± 2.6 | 103 | 97.1 ± 2.1 | 108 | 130 ± 5.1 | 100 ± 7.9 | 130 ± 7.3
12 | CCOC(=O)c1ccc(C#Cc2ccc3c(c2)C(C)(C)CCS3)nc1 [Tazarotene] | 141 ± 48 | 108 | 127 ± 22 | 113 | 184 ± 8.9 | 97.9 | 104 ± 16 | 123 ± 1.6 | 188 ± 10
13 | CNC(=O)[C@H](Cc1ccccc1)NC(=O)[C@H](CC(C)C)[C@H](CSc1cccs1)C(=O)NO [Batimastat (BB-94)] | 94.3 ± 12 | 88.2 | 78.2 ± 20 | 95.3 | 127 ± 3.9 | 67 | 127 ± 16 | 72 ± 22 | 175 ± 0.83
14 | Cl.NC1=NCC2c3ccccc3Cc3ccccc3N12 (stereo unspecified) [Epinastine HCl] | 102 ± 1.5 | 94.8 | 82.5 ± 4.8 | 95.5 | 79.4 ± 1.9 | 118 | 79 ± 1.4 | 96.5 ± 8.4 | 89.3 ± 7
15 | Nc1ccc(S(=O)(=O)Nc2ccccn2)cc1 [Sulfapyridine] | 111.2 ± 0.17 | 131 | 101 ± 2.1 | 92.6 | 138 ± 15 | 147 | 113 ± 19 | 100 ± 0.64 | 120 ± 12
16 | CCN(CC)C(=O)C(C#N)=Cc1cc(O)c(O)c([N+](=O)[O-])c1 [Entacapone] | 121 ± 8.8 | 159 | 105 ± 2.4 | 80.8 | 98.77 ± 0.41 | 105 | 98.7 ± 14 | 192 ± 14 | 104 ± 7
17 | CC(C)(C)c1nc(-c2cccc(NS(=O)(=O)c3c(F)cccc3F)c2F)c(-c2ccnc(N)n2)s1 | 118 ± 12 | 125 | 98.9 ± 1.2 | 119 | 187 ± 54 | 73.6 | 122 ± 12 | 116 ± 4.4 | 91.4 ± 15
18 | NC(=O)c1cccnc1 [Nicotinamide] | 95.4 ± 11 | 114 | 95.5 ± 14 | 99.9 | 110 ± 5 | 107 | 99.57 ± 0.88 | 86.9 ± 12 | 94.7 ± 5.4
19 | CCCCN1CCCCC1C(=O)Nc1c(C)cccc1C.Cl (stereo unspecified) [Levobupivacaine HCl] | 109 ± 22 | 101 | 117 ± 29 | 106 | 121 ± 14 | 141 | 107 ± 4.1 | 96.2 ± 3 | 163 ± 5.2
20 | Cc1ccc(-c2ncc(Cl)cc2-c2ccc(S(C)(=O)=O)cc2)cn1 [Etoricoxib] | 107 ± 4.3 | 118 | 85.1 ± 16 | 79.9 | 96.7 ± 2.1 | 141 | 77.3 ± 3.4 | 143 ± 16 | 116 ± 13
21 | CCOC(=O)C1=CC(OC(CC)CC)C(NC(C)=O)C(N)C1 (stereo unspecified) [Oseltamivir] | 111 ± 11 | 124 | 96.2 ± 20 | 97.4 | 99.2 ± 7.4 | 91 | 96.03 ± 0.49 | 91.98 ± 0.9 | 126 ± 6.9
22 | Cc1ccc(F)c(NC(=O)Nc2ccc(-c3cccc4[nH]nc(N)c34)cc2)c1 [Linifanib (ABT-869)] | 117 ± 45 | 165 | 54.2 ± 0.96 | 68.7 | 72 ± 2.6 | 120 | 92.18 ± 0.33 | 160 ± 47 | 139 ± 45
23 | CCC1=C(C)CN(C(=O)NCCc2ccc(S(=O)(=O)NC(=O)NC3CCC(C)CC3)cc2)C1=O (stereo unspecified) [Glimepiride] | 158 ± 17 | 123 | 86.6 ± 14 | 147 | 93.2 ± 11 | 158 | 129 ± 3.5 | 105 ± 6.7 | 164.4 ± 0.77
24 | O=c1oc2c(O)c(O)cc3c(=O)oc4c(O)c(O)cc1c4c23 [Ellagic acid] | 102 ± 15 | 144 | 100 ± 3 | 105 | 177 ± 43 | 125 | 103.5 ± 0.7 | 118 ± 11 | 115 ± 11
